According to PubChem BioAssay:
A number with no mark means an inactive call.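 How the source made its calls: active means viability increase at or above a cutoff of the median across tested compounds plus 3 SD (cut at about 8.5% in these data, passing the limit was not always enough); inconclusive means some gains above the cutoff, reason not given; inactive means the rest.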

assay: viability gain of MRP-1-high H69AR cells under doxorubicin, pilot screen, MRP-1 activator project, CellTiter-Glo, duplicate (AID 807); settings: H69AR viability with doxorubicin, CellTiter-Glo luminescence; at 10 µM; stronger effect = higher value;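 further: compound pretreatment 18-22 h then 72 h combined with doxorubicin; 0% = doxorubicin alone and 100% = vehicle without doxorubicin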

Compound | viability increase
CCOC(=O)c1cc(NC(=O)SCC(=O)O)c(C)nc1C | 2.31%
Clc1c(CSc2nc3ccccc3o2)nc2sccn12 | -6.43%
O=C(CCn1[nH]c(=O)c2ccccc2c1=O)NCCO | -0.03%
CC12CCC(C(=O)N3CCN(C(=O)C45CCC(C)(C(=O)O4)C5(C)C)CC3)(OC1=O)C2(C)C | -0.17%
COc1cccc(C2C(C(=O)c3cccs3)=C(O)C(=O)N2CCCn2ccnc2)c1OC (stereo not given) | -1.56%
Cc1ccc(S(=O)(=O)N(CC(=O)N2CCC(C(N)=O)CC2)Cc2ccc(F)cc2)cc1 | -2.26%
COc1ccc(N2CCN(C(=O)CSc3ccccc3)CC2)cc1 | -3.92%
COc1ccccc1N1CCN(C(=O)C2CCN(S(=O)(=O)c3ccc(F)cc3)CC2)CC1 | -0.47%
COCCN1C=C(C(=O)OC)C(c2cc3c(cc2Br)OCO3)C(C(=O)OC)=C1 | -1.16%
CC1=C(C(N)=O)C(c2ccccn2)n2nc(SCc3ccccc3)nc2N1 (stereo not given) | 2.38%
O=C(/C=C/N1CCOCC1)c1ccc(-c2ccccc2)cc1 | -1.77%
CCOc1ccc(NS(=O)(=O)c2cc(Cl)ccc2OC)cc1 | -2.64%
COc1ccc(NC(=O)CC2CCCCC2)cc1OC | -0.97%
Cc1oc(-c2cccc(Cl)c2)nc1CN1CCC(C(=O)N2CCN(c3ccccc3F)CC2)CC1 | -7.78%
O=C(Nc1ccc2c(c1)OCCO2)C1CCN(C(=O)c2ccc(F)cc2)CC1 | -3.11%
CCOC(=O)Nc1c(O)ccc2oc(C)c(-c3ccccc3)c12 | -2.89%
O=C(CCNS(=O)(=O)c1cccs1)Nc1ccccc1F | -0.31%
CCOC(=O)N1CCN(C(=O)CN(C2CCCCC2)S(=O)(=O)c2ccc(F)cc2)CC1 | 0.22%
O=C(COc1ccc(F)cc1)Nc1ccc(-n2cnnn2)cc1 | 3.62%
O=C(Cn1c(=O)sc2ccccc21)NCCOc1ccccc1F | -0.76%

Compound | viability increase
O=C(c1ccco1)c1nnn(Cc2ccccc2)c1-c1ccccc1 | -2.38%
O=C(Nc1ncc(Cc2ccccc2)s1)C1CCCO1 (stereo not given) | 1.91%
CC1=C(C(=O)OC2CCCCCC2)C(c2ccc(C)o2)C2=C(CCCC2=O)N1 (stereo not given) | -2%
CC12CN3CCN(CC(C3)C1(O)CN1CCCCC1)C2 (stereo not given) | -1.63%
CCn1c(C(C#N)/C(=N\S(=O)(=O)c2cccs2)c2ccccc2)nc2ccccc21 (stereo not given) | -3.19%
CCOC(=O)N1CCN(C(=O)c2cnn(-c3ccccc3)c2NC(=O)c2ccccc2F)CC1 | -1.55%
O=C(CCC(=O)OCC(=O)c1ccccc1)NC1CCCCC1 | -0.49%
O=C(Nc1nc2c(s1)CCCC2)C1COc2ccccc2O1 (stereo not given) | 0.74%
CCN(CC)S(=O)(=O)c1ccc2c(c1)nc(SCn1nnc3ccccc3c1=O)n2CC | 2.88%
Cc1ccc(N2C(=O)c3oc4ccccc4c(=O)c3C2c2cccc(O)c2)nc1 (stereo not given) | 1.12%
COc1cc(C(=O)NCCc2ccc3c(c2)OCCO3)ccc1OCC(=O)N1CCOCC1 | -2.17%
O=C(CN1CCN(Cc2ccccc2)CC1)NCC1COc2ccccc2O1 (stereo not given) | -1.29%
Cc1nonc1NC(=O)c1ccccc1Br | 0.21%
Cc1cc(NC(=O)CSc2nc3c(c(-c4cccnc4)c2C#N)CCC3)no1 | 0.51%
Cc1onc(-c2ccccc2)c1C(=O)NCc1cccnc1 | -1.32%
OC(CNCCc1ccccc1)c1ccccc1 (stereo not given) | -0.36%
Cc1ccc(C)n1-c1ccc(N2CCOCC2)cc1 | -7.18%
C#CCOC(=O)C1C2C=CC(C2)C1C(=O)O (stereo not given) | 0.51%
Cc1ccc(C(=O)Nc2c(C(=O)N3CCOCC3)cnn2-c2ccccc2)cc1 | -1.89%
Clc1cccc(-c2nnc(-c3ccccc3)o2)c1 | -6.09%
